Results filed as inconclusive are left out. Activity calls are given as the source filed them. Unless noted, calls follow the shape of the dose curve; as a rule, active = well fitted curve in the direction sought with a large enough effect in the repeat runs; inconclusive = weak or mixed curves; inactive = no such curve, though single readings can be large; an effect the other way counts as inactive or inconclusive.
What was measured:
[1] = molecular target: Retinoic acid receptor RXR-alpha (Homo sapiens) (UniProt P19793); experiment: qHTS assay to identify small molecule agonists of the RXR signaling pathway (AID 1159527; calls by dose curve; also: nearly all actives have a fitted effect of over 35% in size)
Method in brief: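 Beta-lactamase reporter assay, agonist format. Engineered HEK 293T line, charcoal-stripped FBS at 2%, overnight (16 hr) exposure, fluorescence at 460 and 530 nm after 405 nm excitation.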

[2] = qHTS assay to identify small molecule agonists of the RXR signaling pathway - cell viability counter screen (AID 1159529); also: nearly all actives have a fitted effect of over 50% in size; also: potency is read from the fitted curve at half-maximal effect;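 as to activity change, negative = cytotoxicity: HEK 293T cells carrying an RXR-alpha UAS beta-lactamase reporter; series mostly up to about 77 µM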
Method in brief: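 Same-well viability check after the LiveBLAzer FRET read: CellTiter-Glo added, luminescence measured after 30 min at room temperature. Reporter HEK 293T cells had been treated with compounds for 16 hr following a 5 hr preincubation.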

[3] = qHTS assay to identify small molecule antagonists of the retinoid acid receptor (RAR) signaling pathway - cell viability counter screen (AID 1159551); also: nearly all actives have a fitted effect of over 35% in size; also: potency is read from the fitted curve at half-maximal effect
Method in brief: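 C3RL4 cells were seeded overnight at 37 C, then treated with compounds plus 1 uM (final) retinol for 6 h at 37 C. Viability was read as ATP by CellTiter-Glo luminescence after 30 min at room temperature.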

[4] = qHTS assay to identify small molecule antagonists of the retinoic acid receptor (RAR) signaling pathway (AID 1159552; also: nearly all actives have a fitted effect of over 50% in size)
Method in brief: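 Readout: luciferase luminescence, 30 min post-reagent at RT. Setup: C3RL4 RARE reporter cells, compounds plus retinol 1 uM final, 6 hr incubation at 37 C and 5% CO2.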

[5] = qHTS assay to identify small molecule agonists of the retinoic acid receptor (RAR) signaling pathway (AID 1159553); also: potency is read from the fitted curve at half-maximal effect
Method in brief: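 C3RL4 cells carrying a RARE luciferase reporter were plated overnight at 37 C, then exposed to compounds in DMSO for 6 hr at 37 C and 5% CO2. Luminescence was read 30 min after luciferase reagent addition at room temperature.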

[6] = qHTS assay to identify small molecule antagonists of the estrogen related receptor signaling pathway with the pleiotropic PPARgamma coactivator (PGC) cell viability counter screen (AID 1224822;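 also: series mostly up to about 46 µM; viability read after 17.5 h compound exposure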)
Method in brief: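 PGC/ERR cells were seeded at 2,000 cells/well, rested 6 h at 37 C/5% CO2, then given compounds in DMSO by pin tool and incubated 17.5 h at 37 C. Viability came from CellTiter-Fluor fluorescence after 30 min.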
% is scaled to controls: 0 for no effect and ±100 for the full control effect.

Sequence of Retinoic acid receptor RXR-alpha (Homo sapiens) (P19793 whole entry, looked up): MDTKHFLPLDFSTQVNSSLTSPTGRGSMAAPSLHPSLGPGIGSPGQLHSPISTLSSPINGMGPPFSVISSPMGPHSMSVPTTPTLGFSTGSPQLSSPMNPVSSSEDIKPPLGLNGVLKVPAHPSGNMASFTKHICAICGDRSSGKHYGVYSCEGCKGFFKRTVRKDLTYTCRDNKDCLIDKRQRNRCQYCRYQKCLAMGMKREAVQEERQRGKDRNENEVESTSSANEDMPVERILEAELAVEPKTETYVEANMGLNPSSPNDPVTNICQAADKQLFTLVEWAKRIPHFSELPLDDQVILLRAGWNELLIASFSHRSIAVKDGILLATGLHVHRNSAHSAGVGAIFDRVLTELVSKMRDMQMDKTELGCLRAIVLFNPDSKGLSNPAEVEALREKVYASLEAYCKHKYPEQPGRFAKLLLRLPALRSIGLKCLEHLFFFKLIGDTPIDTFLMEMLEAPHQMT

CCn1nc(C)c2c1C(=O)NCC(c1ccc(O)cc1)=N2
inactive: Potency [1] | Potency [2] | Potency [3]

CC(=O)Nc1ccccc1C
inactive: Potency [1] | Potency [2] | Potency [3]

OC(CCCN1CCCCC1)(c1ccccc1)c1ccccc1
inactive: Potency [1] | Potency [2] | Potency [3]

COC(=O)c1cc(Cl)ccc1NS(=O)(=O)C(F)(F)F
inactive: Potency [1] | Potency [2] | Potency [3] | Potency [4]

CCCCCCCCCOC(C)=O
inactive: Potency [1] | Potency [2]

C/C=C(\C)C(=O)OCCC(C)CCC=C(C)C (stereo unspecified)
inactive: Potency [1] | Potency [2] | Potency [3]

O=C(O)c1snc(Cl)c1Cl
inactive: Potency [1] | Potency [2] | Potency [3]

CN1CCN(CCCN2c3ccccc3Sc3ccc(S(=O)(=O)N(C)C)cc32)CC1
active: Potency [2] 23.9 µM
inactive: Potency [1] | Potency [3]

CC1=C(C=O)C(C)(C)CCC1
inactive: Potency [1] | Potency [2] | Potency [3]

C/C(=N/NC(=O)c1ccncc1)C(=O)O
inactive: Potency [1] | Potency [2] | Potency [3]

CC(=O)OCC(=O)[C@@]12OC(C)(C)O[C@@H]1C[C@H]1[C@@H]3C[C@H](F)C4=CC(=O)C=C[C@]4(C)[C@@]3(F)[C@@H](O)C[C@@]12C
inactive: Potency [1] | Potency [2] | Potency [3]

CN1CCN(c2c(F)cc3c(=O)c(C(=O)O)cn4c3c2OCN4C)CC1
inactive: activation [1] 9.65% [at 15.8 µM] | activity change, negative = cytotoxicity [2] 2.53% [at 15.8 µM] | activity change, negative = cytotoxicity [3] -0.366% [at 19 µM]

CCCC(=O)O[C@]1(C(=O)COC(=O)CC)CC[C@H]2[C@@H]3CCC4=CC(=O)CC[C@]4(C)[C@H]3[C@@H](O)C[C@@]21C
inactive: activation [1] 11.5% [at 15.8 µM] | activity change, negative = cytotoxicity [2] 2.05% [at 15.8 µM] | activity change, negative = cytotoxicity [3] -1.52% [at 19 µM]

Cn1c(=O)c2c(ncn2CC(=O)O)n(C)c1=O
inactive: Potency [1] | Potency [2] | Potency [3]

Nc1ccc(S(=O)(=O)O)c(N)c1
inactive: Potency [1] | Potency [2] | Potency [3]

CCn1cc(C(=O)O)c(=O)c2cc(F)c(N3CCNCC3)nc21
inactive: Potency [1] | Potency [2] | Potency [3]

NC(=O)Nc1ccc(Cl)cc1
inactive: Potency [1] | Potency [2]

CCC(C)(O)CCC=C(C)C (stereo unspecified)
inactive: Potency [1] | Potency [2]

CO[Si](C)(OC)OC
inactive: Potency [1] | Potency [2] | Potency [3]

CCCCC(CC)COC(=O)COc1ccc(Cl)cc1C (stereo unspecified)
inactive: Potency [1] | Potency [2] | Potency [3]

CC(N)CN (stereo unspecified)
inactive: Potency [1] | Potency [2] | Potency [3]

O=S1OCCO1
inactive: Potency [1] | Potency [2] | Potency [3]

O=C(C(=O)c1ccccc1)c1ccccc1
inactive: Potency [1] | Potency [2]

CC1CN(c2cc3c(cc2F)c(=O)c(C(=O)O)cn3-c2ccc(F)cc2F)CCN1 (stereo unspecified)
inactive: activation [1] -0.207% [at 6.98 µM] | activity change, negative = cytotoxicity [2] -4.54% [at 6.97 µM] | activity change, negative = cytotoxicity [3] 0.772% [at 8.39 µM]

CCCCCCOC(=O)CCCCCCCC(=O)OCCCCCC
inactive: Potency [1] | Potency [2] | Potency [3]

Oc1cc(O)c(Cl)cc1Cl
inactive: Potency [1] | Potency [2] | Potency [3]

N#C[C@@H]1C[C@@H]2C[C@@H]2N1C(=O)[C@@H](N)C12CC3CC(CC(O)(C3)C1)C2
inactive: Potency [1] | Potency [2] | Potency [3]

Nc1nccs1
inactive: Potency [1] | Potency [2] | Potency [3]

O=[N+]([O-])c1cccc(S(=O)(=O)NCCNS(=O)(=O)c2cccc([N+](=O)[O-])c2)c1
inactive: Potency [1] | Potency [2]

CC(CCc1ccc2c(c1)OCO2)NN (stereo unspecified)
inactive: Potency [1] | Potency [2] | Potency [3] | Potency [4]

CCCCCCCC/C=C\CCCCCCCC(=O)OC
inactive: Potency [1] | Potency [2] | Potency [3]

O=S(=O)(c1ccccc1)c1ccc(Cl)cc1
inactive: Potency [1] | Potency [2] | Potency [3]

CCC(=O)OC/C=C/c1ccccc1
inactive: Potency [1] | Potency [2] | Potency [3]

CC(CCO)CCc1ccccc1 (stereo unspecified)
inactive: Potency [1] | Potency [2] | Potency [3]

CC(C)(O)c1ccccc1CC[C@@H](SCC1(CC(=O)O)CC1)c1cccc(/C=C/c2ccc3ccc(Cl)cc3n2)c1
inactive: Potency [1] | Potency [2] | Potency [3]

C=CC(C)=CCC=C(C)C
inactive: Potency [1] | Potency [2] | Potency [3]

CN1Cc2cc(C(=O)N3CCC(C4CCNCC4)CC3)ccc2N[C@@H](CC(=O)O)C1=O
inactive: Potency [1] | Potency [2] | Potency [3]

CCOCCn1c(C2CCN(CCc3ccc(C(C)(C)C(=O)O)cc3)CC2)nc2ccccc21
inactive: Potency [1] | Potency [2] | Potency [3]

Cc1cc(C(=C2C=CC(=Nc3ccc(S(=O)(=O)O)cc3S(=O)(=O)O)C=C2)c2ccc(Nc3ccc(S(=O)(=O)O)cc3)cc2)ccc1N
inactive: Potency [1] | Potency [2] | Potency [3]

C=CCCCCCCCCCCCCCCCC
inactive: activation [1] 0.376% [at 6.98 µM] | activity change, negative = cytotoxicity [2] 6.72% [at 6.97 µM] | activity change, negative = cytotoxicity [3] 0.367% [at 8.39 µM] | activity, negative = inhibition [4] -14.9% [at 8.39 µM] | activation [5] -0.865% [at 8.36 µM]

CC(C)C(=O)O
inactive: Potency [1] | Potency [2] | Potency [3] | Potency [4]

O=C(/C=C/c1ccccc1)OCCCc1ccccc1
inactive: Potency [1] | Potency [2] | Potency [3] | Potency [4]
active: Potency [5] 61.1 µM

COc1ccccc1N=Nc1c(S(=O)(=O)O)cc2cc(S(=O)(=O)O)cc(NC(C)=O)c2c1O
active: Potency [3] 22.9 µM
inactive: Potency [1] | Potency [2] | Potency [4] | Potency [5]

CCC(C(=O)OCCN(CC)CC)c1ccccc1 (stereo unspecified)
inactive: Potency [1] | Potency [2] | Potency [3] | Potency [4] | Potency [5]

[O]=[Bi]
inactive: activation [1] -1.06% [at 6.98 µM] | activity change, negative = cytotoxicity [2] 0.795% [at 6.97 µM] | activity change, negative = cytotoxicity [3] -0.124% [at 8.39 µM] | activity, negative = inhibition [4] 92.1% [at 8.39 µM]

CN1CCCN=C1/C=C/c1cccs1
inactive: Potency [1] | Potency [2] | Potency [3] | Potency [5]

CCc1cccc(N(C)C(N)=Nc2cccc3ccccc23)c1
inactive: Potency [1] | Potency [2] | Potency [3] | Potency [5] | outcome [6]

Reference: PubChem BioAssay (Tox21)
